Drawing on PubChem BioAssay AID1851 (National Center for Advancing Translational Sciences (NCATS), 2009), this text covers AC50 and activity, negative = inhibition for 99 molecules.

Hit rate of the full screen: of about 16,000 compounds, about 5,100 (32%) were called active. Inconclusive results (about 25%) are left out. This is one part of the list. Values without a mark were called inactive. Calls follow the shape of the dose curve; as a rule, active = well fitted curve in the direction sought with a large enough effect; inconclusive = small, poorly fitted or top-dose-only effect, or effect the other way; inactive = no such curve, though single readings can be large or run the other way.
% is scaled to controls: 0 for no effect and ±100 for the full control effect.

In this assay the target is Cytochrome P450 3A4 (Homo sapiens) (UniProt P08684). As to the kind of experiment: Cytochrome panel assay with activity outcomes. Particulars: recombinant CYP, pro-luciferin dealkylation, luminescence, p450-cyp3a4; series mostly up to 57.1 µM.
Cytochrome P450 3A4 (Homo sapiens), sequence (P08684 whole entry, looked up): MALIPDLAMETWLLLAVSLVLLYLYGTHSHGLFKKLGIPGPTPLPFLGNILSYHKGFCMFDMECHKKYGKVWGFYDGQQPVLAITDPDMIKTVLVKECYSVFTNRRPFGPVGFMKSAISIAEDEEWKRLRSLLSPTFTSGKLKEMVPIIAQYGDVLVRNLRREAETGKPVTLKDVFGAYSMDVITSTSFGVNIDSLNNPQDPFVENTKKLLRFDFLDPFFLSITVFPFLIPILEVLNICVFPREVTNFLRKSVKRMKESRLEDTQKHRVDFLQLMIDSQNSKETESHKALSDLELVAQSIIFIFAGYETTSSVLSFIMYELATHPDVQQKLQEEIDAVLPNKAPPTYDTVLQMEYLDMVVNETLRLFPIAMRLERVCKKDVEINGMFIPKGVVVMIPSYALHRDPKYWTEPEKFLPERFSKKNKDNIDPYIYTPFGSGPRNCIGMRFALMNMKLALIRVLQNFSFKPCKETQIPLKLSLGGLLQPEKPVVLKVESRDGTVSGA
As a reminder, the AC50 is the concentration at which the activity in the assay is half-maximal. Regarding `Cc1cccc(CNc2cc(-c3ccccc3Cl)ncn2)c1`, the AC50 was 15.8 µM (active). On the same count and under the same terms, as for `COc1ccccc1CNC(=O)CCCn1c(=O)c2ccccc2n(CC(=O)NC2CCCC2)c1=O`, the figure is 4.47 µM (active).

Take `Cc1cc(CNC(=O)[C@H]2C[C@@H]2[C@H](NP(=O)(c2ccccc2)c2ccccc2)c2ccccc2)nn1C`: the AC50 was 2.51 µM (active).

Turning to `CCN1C(=O)[C@H]2[C@H]3[C@H](O)[C@H](O)C/C(=N/NC(=O)OCc4ccccc4)[C@@H]3CC[C@@H]2C1=O`, the activity, negative = inhibition is -8.99% [at 11.4 µM].

Consider `COc1cccc2c1[C@@H]1CN(CCCCn3c(=O)[nH]c4c(sc5ncc(-c6ccccc6)nc54)c3=O)C[C@H]1CO2`, for which the AC50 was 15.8 µM (active). In the case of `CCOC(=O)CSc1nnc(Cc2ccccc2)n1-c1cccc(Cl)c1`, the concentration at half-maximal activity (AC50) is 2 µM (active). With `CC1(C)CC(=O)C/C(=N/NC(=O)CCCOc2ccc(Cl)cc2Cl)C1`, the activity, negative = inhibition is -15.2% [at 2.29 µM]. As for `Nc1nc2c(c(=O)[nH]1)N[C@H](CCNc1ccc(C(=O)O)cc1)CN2`, the activity, negative = inhibition was -0.744% [at 11.4 µM]. As for `NCC[C@H](O)C(=O)N[C@H]1C[C@@H](N)[C@@H](O[C@H]2O[C@@H](CN)[C@@H](O)[C@@H](O)[C@@H]2O)[C@@H](O)[C@@H]1O[C@H]1O[C@@H](CO)[C@@H](O)[C@@H](N)[C@@H]1O`, the AC50 result was “inactive”. For the molecule `COc1ccc(CNc2ccnc(-c3ccccc3C(F)(F)F)n2)c(OC)c1`, the AC50 was 3.16 µM (active). Consider `COc1ccc(-n2c(=S)[nH]c3cc(C(=O)NCCCN4CCCC4=O)ccc3c2=O)cc1`, for which the AC50 result is “inactive”. Regarding `Cc1ccc(S(=O)(=O)CCc2nnc(NC(=O)COc3cccc(C)c3)s2)cc1`, the AC50 is 2.82 µM (active). Consider `CS(=O)(=O)Nc1ccc(Nc2c3ccccc3nc3ccccc23)cc1`, for which the activity, negative = inhibition is -25.8% [at 11.4 µM]. `COc1ccc(C(=O)Nc2cccc3c2C(=O)NC3=O)cc1S(=O)(=O)N1CCOCC1`: the activity, negative = inhibition is 1.45% [at 2.29 µM]. With `O=c1c2cc(Br)ccc2[nH]c(=S)n1Cc1cccnc1`, the concentration at half-maximal activity (AC50) was 0.398 µM (active).

Take `CO[C@H]1C[C@@H]2C[C@H](O)C[C@@H](CC(=O)O[C@@H](/C=C\CC(C)C)C[C@@H]3CC[C@H](C)[C@@H](C1)O3)O2`: the activity, negative = inhibition was -7.29% [at 11.4 µM]. Same read-out and setting: the figure for `CC(C)(CN)CN` is -13.3% [at 11.4 µM].

Take `O=c1nc(N2CCOCC2)ccn1-c1nc(-c2ccccc2)oc1-c1ccccc1`: the AC50 entry is “inactive”. Same read-out and setting: as for `O=C(c1ccco1)N1CCN(C(=O)c2nn3cccnc3c2Cl)CC1`, the entry is “inactive”. `O=c1c(-c2cccs2)nc2cnc(N3CCNCC3)nc2n1C1CC1`: the AC50 is 6.31 µM (active).

`COc1ccccc1CNc1ncnc2ccc(-c3ccccc3C#N)cc12`: the AC50 was 3.98 µM (active). Same read-out and setting: as for `NNC(=O)CNC(c1ccccc1)c1cc(Br)ccc1NC(=O)c1ccccc1Br` (centres undefined), the figure is 0.794 µM (active); as for `O=C1c2ccccc2C(Cc2ccncc2)(Cc2ccncc2)c2ccccc21`, 0.501 µM (active). As to `N#Cc1ccccc1-c1ccc2ncnc(NCCN3CCOCC3)c2c1`, the concentration at half-maximal activity (AC50) is 10 µM (active). Turning to `COc1ccc(NC(=O)CSc2nnc(C3CC3)n2N)cc1`, the activity, negative = inhibition was -8.56% [at 11.4 µM].

For the molecule `COc1cc(C=O)ccc1OCCCOc1ccccc1C(=O)O`, the AC50 entry is “inactive”. For `Cc1ccccc1NC(=O)/C(=C/c1ccccc1)c1ccccc1`, the activity, negative = inhibition is 12.5% [at 11.4 µM]. With `CC1(C)C2([N+](=O)[O-])CN3CC1([N+](=O)[O-])CN(C2)C3c1ccccc1` (centres undefined), the activity, negative = inhibition was 0.512% [at 2.29 µM]. As to `FC(F)(F)c1nc(N2CCCC2)ncc1-c1nnnn1-c1ccccc1`, the activity, negative = inhibition is 21% [at 2.29 µM].

For the molecule `Cc1noc(C)c1-c1cc(Nc2ccccc2)ncn1`, the AC50 result is “inactive”. As to `Cc1cc(C)nc(NN2C(=O)/C(=C/c3ccccc3)SC2=S)n1`, the AC50 entry was “inactive”. As to `O=C(O)[C@@H]1[C@@H](C(=O)O)[C@]23C[C@@]2(C(=O)O)[C@]2(C(=O)O)CCC3=C3CCCC312`, the activity, negative = inhibition was 7.71% [at 11.4 µM]. Same read-out and setting: the figure for `CCN(CC)C[C@@H](O)c1ccc2ccc3ccccc3c2c1` is -25.1% [at 11.4 µM]. Turning to `C[C@H](CO)NC(=O)[C@H](C)[C@H]1C[C@]1(C)[C@H](NC(=O)OCc1ccccc1)c1ccccc1`, the AC50 is 3.98 µM (active). Turning to `CCOC(=O)C1CCCN(C(=O)CCCOc2cc(=O)n(C)c3ccccc23)C1` (centres undefined), the AC50 was 3.98 µM (active). Turning to `COc1ccccc1CN1CCC2(CC1)CCN(C(=O)c1c(C)noc1C)CC2`, the AC50 entry was “inactive”.

As to `CC(C)(C)c1ccc(COC(=O)CNC(=O)CNC(=O)Cc2ccccc2)cc1`, the AC50 was 12.6 µM (active). Same read-out and setting: as for `Cc1cccc(CNc2nc(-c3ccoc3)nc3ccccc23)c1`, the figure is 6.31 µM (active). For `CCc1ccc(NC(=O)c2cc(C(C)C)on2)cc1`, the AC50 result was “inactive”. On the same count and under the same terms, as for `O=C(C1CCN(S(=O)(=O)c2cccc3cccnc23)CC1)N1CCN(c2ccccn2)CC1`, the figure is 3.55 µM (active); as for `COc1c(/C=N/Nc2nc(N3CCCCC3)nc(N3CCCCC3)n2)cccc1[N+](=O)[O-]`, 3.98 µM (active); as for `COc1cccc(/C(O)=C2/C(=O)C(=O)N(c3cc(C)on3)C2c2cccs2)c1` (centres undefined), 28.2 µM (active). On the same count and under the same terms, the figure for `CN(C)c1ccc(-c2ccc3ncnc(NCc4ccccc4)c3c2)cc1` is 2.51 µM (active); for `O=C(c1cccc(F)c1)N1CCC2(CCCN(Cc3ccccc3)C2)CC1` it is “inactive”.

On to `Cc1cc(C(=O)N/N=C/c2cccc([N+](=O)[O-])c2)c(C)o1`, for which the AC50 result was “inactive”. Take `CCn1c(-c2ccccc2Cl)nn(CC(=O)Nc2ccc(OC)cc2)c1=S`: the AC50 was 5.01 µM (active). Same read-out and setting: as for `COc1ccccc1CCn1c(=O)c(-c2ccc(F)c(F)c2)nc2cncnc21`, the figure is 3.16 µM (active). Regarding `Oc1c(CN2CCCCC2)cc(Br)c2cccnc12`, the AC50 entry is “inactive”. For `CCC(C)NC(=O)CCS(=O)(=O)c1ccc(Br)s1` (centres undefined), the AC50 was 0.891 µM (active). With `O=C1c2cccc3cccc(c23)C(=O)N1CC1CCN(CC(O)COc2ccc3ccccc3c2)CC1` (centres undefined), the AC50 was 7.94 µM (active). Same read-out and setting: the entry for `Cc1ccc(OC(=O)N2CCOCC2)cc1` is “inactive”; for `CN(C)c1ncc2nc(-c3ccc(F)cc3)c(=O)n(C[C@H]3CCCO3)c2n1` it is “inactive”; for `CCOC(=O)c1cc2c(ccn2C)n1CC(=O)N1CCCC(C)C1` (centres undefined) it is 14.1 µM (active).

Take `Cc1cc(C)n(-c2nnc(C)n2/N=C/c2ccccc2OCc2ccccc2Cl)n1`: the AC50 was 2.24 µM (active). As for `CCc1cccc(CC)c1NC(=O)CN(CC(=O)O)CC(=O)O`, the AC50 entry is “inactive”. On the same count and under the same terms, the entry for `CCC/C=C(\CCC)C(NC(=O)Oc1ccc(F)cc1)c1ccc(C(=O)OC)cc1` (centres undefined) is “inactive”. For `CCN1CCN(C(=O)N[C@H](C(=O)N[C@@H]2C(=O)N3C(C(=O)O)=C(CSc4nnnn4C)CS[C@@H]23)c2ccc(O)cc2)C(=O)C1=O`, the AC50 result was “inactive”. With `Cc1ccc(OCCNC(=O)c2cncc(Br)c2)cc1C`, the AC50 is 7.08 µM (active).

On to `CN1CCc2nc(N)nc(-c3nc(N)nc4c3CN(C)CC4)c2C1`, for which the activity, negative = inhibition is 3.49% [at 11.4 µM].

On to `Cc1cc(N2C(=O)C(O)=C(C(=O)c3cccs3)C2c2cccc(O)c2)no1` (centres undefined), for which the AC50 result is “inactive”. Still for that read-out and setting: as for `CCN(CC)S(=O)(=O)c1ccc2c(c1)nc(SCC(=O)N1CCOCC1)n2-c1ccccc1OC`, the figure is 3.98 µM (active).

On to `O=C(c1cccc(F)c1)N1CCC[C@@]2(CCN(C(c3ccccc3)c3ccccc3)C2)C1`, for which the AC50 is 3.98 µM (active). Same read-out and setting: the entry for `O=C(O)CSc1ncnc2sc3c(c12)CCC3` is “inactive”. With `Cc1nc2sccn2c(=O)c1Cl`, the AC50 result was “inactive”. Still for that read-out and setting: the figure for `O=C(N/N=C/c1ccncc1)c1cc2c(ccc3ccccc32)o1` is 1.41 µM (active). The same measure, in the same setting: the entry for `Clc1ccc2oc(-c3cccnc3)nc2c1` is “inactive”. Same read-out and setting: as for `C=CC1=C(C)C2=Cc3c(C=C)c(C)c4[n]3[Sn+2][n]3c(c(C)c(CCC(=O)O)c3=CC3=NC(=C4)C(C)=C3CCC(=O)O)=CC1=N2`, the entry is “inactive”. Regarding `Nc1nc(SCC(=O)Nc2ccccc2Sc2ccc(Cl)cc2)n[nH]1`, the concentration at half-maximal activity (AC50) is 0.708 µM (active). In the case of `O=C(O)/C=C\C(=O)Nc1ncn[nH]1`, the activity, negative = inhibition is -3.91% [at 11.4 µM]. Take `NC1=C2NC=N[C@@H]2N(C/C=C\c2ccccc2)C=N1`: the activity, negative = inhibition is -17.9% [at 11.4 µM].

`COC(=O)CSc1nnc(CNc2ccc(Cl)cc2)n1-c1ccccc1`: the AC50 was 12.6 µM (active). As to `CCCc1ccc(Oc2cc(C)nc(N3CCOCC3)n2)cc1`, the activity, negative = inhibition is 28.4% [at 0.457 µM]. `CN1CCc2cc3c(cc2[C@@H]1[C@@H]1C(=O)Oc2c1ccc1c2OCO1)OCO3`: the AC50 was 1.26 µM (active). Take `COc1cccc(-c2nc(NCc3cccs3)c3ccccc3n2)c1`: the AC50 was 3.16 µM (active).

Consider `COc1cccc(C(=O)NCCN2CCOCC2)c1`, for which the AC50 entry is “inactive”. On the same count and under the same terms, as for `COC(=O)c1cnn(C(=O)c2ccccc2Br)c1N`, the entry is “inactive”. Turning to `O=C(CSc1nnc(-c2ccncc2)n1Cc1ccccc1)Nc1nccs1`, the activity, negative = inhibition is -23.1% [at 2.29 µM]. For `Cc1ccc(S(=O)(=O)NC(=O)OC23COCN2COC3)cc1`, the activity, negative = inhibition is -8.25% [at 11.4 µM].

Turning to `Cc1cc(NC(=O)c2ccc(S(=O)(=O)Nc3ccccc3)cc2)no1`, the activity, negative = inhibition was 2.51% [at 2.29 µM].

`COc1cc(/C=C(/C#N)c2nc3ccccc3[nH]2)ccc1Oc1ncccc1[N+](=O)[O-]`: the concentration at half-maximal activity (AC50) is 1.58 µM (active). On the same count and under the same terms, as for `CCC(C)NCc1ccc(C(=O)OC)o1` (centres undefined), the entry is “inactive”. Same read-out and setting: the entry for `COc1ccccc1OC[C@H](O)COC(N)=O` is “inactive”; for `C=CCNC(=S)N/N=C/c1ccc(OCc2ccccc2)cc1` it is “inactive”. As to `COCCCNC(=O)c1c(N)n(/N=C/c2ccccn2)c2nc3ccccc3nc12`, the AC50 is 4.47 µM (active). With `O=C(CN(Cc1ccco1)C(=O)c1cccc(Cl)c1)Nc1c(Cl)cc(Cl)cc1Cl`, the concentration at half-maximal activity (AC50) was 11.2 µM (active). For `Cc1ccc(NC(=O)CSc2nnc(-c3ccncc3)o2)cc1`, the activity, negative = inhibition is -3.56% [at 2.29 µM]. `N=C(N)SCCCN`: the activity, negative = inhibition is -9.75% [at 11.4 µM]. Consider `Cc1cn2c(-c3ccncc3)nnc2s1`, for which the AC50 entry was “inactive”. The same measure, in the same setting: the figure for `O=C(CSCC(=O)OCn1nnc2ccccc2c1=O)Nc1ccc(Cl)cc1` is 22.4 µM (active).

On to `Cc1cccc(N2CCN(CC(=O)Nc3ccc(-n4cnnn4)cc3)CC2)c1C`, for which the AC50 entry was “inactive”. For the molecule `Cc1csc(NC(=O)Cc2c[nH]c3ccccc23)n1`, the AC50 was 35.5 µM (active). Take `NCCCc1c(-c2ccccc2)nc(N)[nH]c1=O`: the activity, negative = inhibition is 1.03% [at 11.4 µM]. With `O[C@@H](c1cc(C(F)(F)F)nc2c(Cl)cc(Cl)cc12)[C@@H]1CCCCN1`, the activity, negative = inhibition was -21% [at 11.4 µM].

For the molecule `Cc1cccc(OCCn2c(-c3ccco3)nc3ccccc32)c1`, the AC50 was 10 µM (active). As to `CCC(=O)N1CCn2c1nc1ccccc12`, the AC50 result is “inactive”. For `Cc1cc(C)n(C(=O)c2cc3ccccc3c(=O)o2)n1`, the AC50 result is “inactive”. The same measure, in the same setting: as for `O=C(O)C1C2C=CC3(CN(Cc4ccccn4)C(=O)C13)O2` (centres undefined), the entry is “inactive”. The same measure, in the same setting: as for `CCC1(C)CC(CCNS(=O)(=O)c2ccc(C)cc2)(c2ccc(C)cc2)CCO1` (centres undefined), the figure is 3.55 µM (active); as for `OC(CNCc1ccc(F)cc1)(c1ccc(F)cc1)c1ccc(F)cc1`, 2 µM (active).
